Measurements from PubChem BioAssay AID2401 (Southern Research Specialized Biocontainment Screening …, 2010).
Among all 2,200 compounds or so, about 530 (24%) were called active. A selection follows. Entries with a potency or affinity are not part of this list. Unmarked numbers belong to inactive results.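 Rule for the calls: active = inhibition above a set limit at one or more concentrations of the dose series; inactive = inhibition under that limit at every dose.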

Experiment: nmpC-GFP reporter counter-screen in S. Typhimurium, dose response, counter-screen for PhoP regulon inhibitor project, Salmonella Typhimurium, GFP fluorescence (AID 2401);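 note: S. typhimurium with Mg-insensitive nmpC-GFP reporter grown at 10 µM Mg2+; drop in reporter fluorescence reflects general culture growth inhibition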
Settings: 4 h; series mostly up to 150 µM; inhibition: at the top concentration

| Structure (SMILES) | inhibition [%] |
| --- | --- |
| NC(=O)c1ccccc1NC(=O)/C=C/C(=O)O | -8.68 |
| O=C(Cc1cccs1)Nc1nc2c(s1)CCCC2 | -24.8 |
| COc1ccc([N+](=O)[O-])cc1N(CC(O)Cn1nnc2ccccc21)S(=O)(=O)c1ccc(C)cc1 (stereo not drawn) | -42.2 |
| O=C(O)/C=C/C(=O)Nc1cccc(C(F)(F)F)c1 | -19.4 |
| Cc1cccc(NC(=O)c2ccc(Cn3cc(C(F)(F)F)ccc3=O)cc2)c1 | 7.69 |
| NS(=O)(=O)c1ccc(Nc2nc(-c3ccc(O)cc3)cs2)cc1 | -18.4 |
| COCc1cc(C)nc(N2CCc3ccccc32)c1C#N | -22.8 |
| O=C(CSc1nnc(Cc2ccccc2)o1)NCCc1ccccc1 | -24.4 |
| CCn1c(=N)n(CC(O)c2ccccc2)c2ccccc21 (stereo not drawn) | -16 |
| Cc1ccccc1OCCCCCn1ccnc1 | -17 |
| C1=C(CCNc2ncnc3c2[nH]c2ccccc23)CCCC1 | 26.4 |
| COc1ccc(C(=O)NCCC2=CCCCC2)cc1OC | 5.91 |
| Cc1nc2ccccc2c(=O)n1/N=C/c1ccc(N(C)C)cc1 | -15.2 |
| COc1cccc(Nc2nc(-c3sc(NC(=O)c4ccco4)nc3C)cs2)c1 | 25.7 |
| O=C(NCCNS(=O)(=O)c1cccc(C(F)(F)F)c1)c1cc(OCC(F)(F)F)ccc1OCC(F)(F)F | -2.55 |
| CCOC(=O)C1CCCN(C(=O)Cc2ccc(Cl)cc2)C1 (stereo not drawn) | -20.2 |
| NC(=NCc1ccc2c(c1)OCO2)NC(=O)c1ccccc1 | 36.3 |
| COc1ccc(-c2nc3ncccc3n2O)cc1 | -18.4 |
| O=C(CSc1nccc(=O)[nH]1)N1c2ccccc2CCc2ccccc21 | 1.74 |
| O=C(CSC1CC(=O)N(CCc2ccccc2)C1=O)Nc1cccc(Cl)c1 (stereo not drawn) | 9.92 |
| COc1ccc(NC2=NC3(CCCCC3)N=C(N)N2)cc1 | -8.53 |
| CC(C)c1ccc(NC(=O)Nc2cc3sccc3n2C)cc1 | 22.1 |
| CCOC(=O)C1CCCN(C(=O)c2sc3nc(C)nc(N4CCOCC4)c3c2C)C1 (stereo not drawn) | -24.6 |
| CCn1c(Cc2ccccc2)nnc1SCC(=O)Nc1nc(C)c(C)s1 | -12.1 |

| Structure (SMILES) | inhibition [%] |
| --- | --- |
| OC1(c2cccc(C(F)(F)F)c2)CCN(c2ncnc3c2[nH]c2ccccc23)CC1 | 15.2 |
| Cc1ccc(Oc2nnc(-c3ccccc3)c3ccccc23)cc1 | 3.31 |
| NC(=O)c1oc2ccccc2c1NC(=O)CN1CCCCC1 | -2.53 |
| O=C(CN1CCCc2ccccc21)N/N=C/c1c(O)ccc2ccccc12 | 38.1 |
| Nc1ccc(S(=O)(=O)Nc2ccc(Cl)nn2)cc1 | 15.9 |
| O=C(Nc1cccc(-c2cn3cccnc3n2)c1)c1ccco1 | -21.2 |
| CCOCCCNC(=S)Nc1cc(C)cc(C)c1 | -3.38 |
| O=C(CCNS(=O)(=O)c1cccc2nsnc12)Nc1ccc2c(c1)OCCO2 | -13.2 |
| c1ccc(COc2cccc(CN3CCN(c4ccccn4)CC3)c2)cc1 | -21.9 |
| O=c1[nH]c(CN2CCCCC2)nc2ccccc12 | -18.8 |
| c1cncc(-c2nc(N3CCOCC3)c3ccccc3n2)c1 | -13.2 |
| Cc1cc(C(C)c2ccccc2)c(O)c(CN2CCOCC2)c1C (stereo not drawn) | 16.5 |
| CC1(C)CC(=O)C(/C=N/c2ncccc2C(=O)O)=C(O)C1 | -7.77 |
| CCOC(=O)c1ccc(NC(=O)Nc2cc(C)on2)cc1 | -22.6 |
| COc1ccc(NC2=NC(=S)N(c3cccc(C)c3)C23CCCCC3)cc1 | -30.8 |
| CN(C)c1ccc(Nc2nc(-c3cccnc3)cs2)cc1 | 31 |
| CCC(CC)NC(=O)COC(=O)c1ccc(OCC(=O)Nc2ccccc2OC)c(OC)c1 | -12.6 |
| O=C(O)C1CCCN1S(=O)(=O)c1ccc2[nH]c(=O)c(=O)[nH]c2c1 (stereo not drawn) | -21.6 |
| N=c1n(Cc2ccc(Cl)cc2)c2ccccc2n1CC(O)c1ccco1 (stereo not drawn) | 38.9 |
| N=c1n(CCO)c2ccccc2n1Cc1ccc(Cl)cc1 | 10.3 |
| N#CCC1c2ccccc2CCN1C(=O)Nc1ccc(Cl)cc1 (stereo not drawn) | -25.1 |
| N/C(=N\c1nc2ccccc2o1)NC(=O)c1ccccc1F | -4.05 |
| Cn1c(-c2ccc(N)cc2)nc2ccccc21 | -13.6 |
| CCCCCOc1ccc(NC(=O)C(=O)NCCC2=CCCCC2)cc1 | -29 |

| Structure (SMILES) | inhibition [%] |
| --- | --- |
| CN1/C(=C/C2CC(=O)N(c3cccc4ccccc34)C2=O)C(C)(C)c2ccccc21 (stereo not drawn) | 37.3 |
| CN1/C(=C\C=N\NC(=O)c2ccccc2Br)C(C)(C)c2ccccc21 | 9.45 |
| C=CCNC(=O)c1ccc(N(C)S(=O)(=O)c2ccc(OC)cc2)cc1 | -4.35 |
| CC(=O)Nc1nc(-c2ccc(Cl)cc2)nc(C)c1C(C)=O | -23.7 |
| COC(=O)c1ccccc1NC(=O)NCc1ccc2c(c1)OCO2 | -23.4 |
| c1ccc(-c2cnn3nnnc3n2)cc1 | 1.88 |
| O=C(NCc1cccs1)Nc1cccs1 | -33.1 |
| CC(C)Cn1cnc2sc3c(c2c1=N)CCCC3 | -4.26 |
| CSc1nnc2c3c4c(sc3nc(-n3nc(C)cc3C)n12)COC(C)(C)C4 | -11.8 |
| Cn1c(NCc2cc(Br)ccc2O)nc2ccccc21 | -21.2 |
| COc1cc(/C=C2/SC(=S)N(CC(=O)Nc3cccnc3)C2=O)cc(OC)c1OC | -45.8 |
| CC1Cc2ccccc2N1C(=O)COC(=O)c1ccc(S(=O)(=O)N(C)C)cc1 (stereo not drawn) | -26.3 |
| O=C(NC1CCCCC1)C(c1ccncc1)N(CC1CCCO1)C(=O)C(F)(F)F (stereo not drawn) | 3.65 |
| CCn1nnc(-c2ccccc2NC(=O)c2ccc(-n3cnnn3)cc2)n1 | -6.44 |
| CC(C)NCCCOc1ccc(Cl)cc1Br | 10.7 |
| Clc1cc(Br)ccc1OCCn1ccnc1 | 11.8 |
| Clc1ccc(OCCCn2ccnc2)c(Br)c1 | 16.8 |
| O=C(COc1ccc(Br)cc1Cl)NC(=O)NCc1ccccc1 | -5.96 |
| c1ccc(COc2ccccc2CNCc2cccnc2)cc1 | -26 |
| CCCCNCCCOc1cccc(Cl)c1Cl | 16.4 |
| CCN(Cc1ccccc1)C(=O)CN1C(=S)NC(C)(C)CC1C (stereo not drawn) | -9.86 |
| CCOC(=O)Nc1ccc(C)cc1C | -17.9 |
| COC(=O)c1[nH]c2ccc(C)cc2c1NC(=O)Nc1ccc(OC)cc1 | -17.9 |
| O=C(/C=C/c1cccs1)N1CCN(Cc2ccc3c(c2)OCO3)CC1 | -15.1 |

| Structure (SMILES) | inhibition [%] |
| --- | --- |
| O=C(Nc1cccc2ccccc12)c1ccc(Cn2cc(Cl)cn2)cc1 | 0.25 |
| NC(=O)c1cnn(Cc2ccc(Cl)cc2)c1N | -17.2 |
| CN(C)c1ccnc(Oc2ccc(F)cc2)c1C#N | -16.6 |
| COc1ccc(CN=C2Nc3ccccc3CS2)cc1 | -0.21 |
| Fc1ccc(-c2n[nH]c(=S)n2/N=C/c2c[nH]c3ccccc23)cc1 | 12.6 |
| Cc1cc(=O)[nH]c(N/N=C/c2c[nH]c3ccccc23)n1 | -27.2 |
| O=C(N/N=C/c1cn(-c2ccccc2)nc1-c1ccc(F)cc1)c1ccc2c(c1)OCO2 | 24.5 |
| CCCCn1c(/N=C/c2c[nH]c3ccccc23)nc2ccccc21 | 19.1 |
| Cc1c(NS(=O)(=O)c2ccccc2)c(=O)n(-c2ccccc2)n1C | -18.6 |
| Cc1ccc2nc(SCC(=O)NCc3ccco3)[nH]c2c1 | 0.53 |
| Cc1cccc(Nc2nnc(SCC(=O)NC3CCCc4ccccc43)s2)c1 (stereo not drawn) | -3.06 |
| Nc1cc(Br)c(N)c(Br)c1 | -3.53 |
| CC(=O)Nc1c(O)nc(SCC(=O)N2CCN(c3ccc(F)cc3)CC2)[nH]c1=O | -33.4 |
| CCOC(=O)CNS(=O)(=O)c1c(C)noc1C | -21.7 |
| CC1=C(C(=O)Nc2cccnc2)C(c2ccccn2)n2nnnc2N1 (stereo not drawn) | -1.7 |
| Cc1ccc(-n2nnnc2SCC(=O)Nc2ncc(Cc3ccccc3Cl)s2)cc1 | -23.2 |
| Cc1ccc([N+](=O)[O-])cc1-c1ccc(/C=C(\C#N)c2[nH]nc(N)c2C#N)o1 | -2.4 |
| CCOC(=O)Cn1nnnc1C(C(C)C)N(Cc1cccs1)Cc1cc2cc(C)ccc2[nH]c1=O (stereo not drawn) | -3.99 |
| O=C(Nc1cnn(Cc2ccc(F)cc2)c1)c1cnccn1 | -15.5 |
| Cc1ccc2cc(CN(CCO)Cc3nnnn3Cc3ccc(F)cc3)c(=O)[nH]c2c1 | -11.4 |
| Cc1cc(/C=N/NC(N)=S)c(C)n1-c1ccc(Cl)c(Cl)c1 | -8.78 |
| N#C/C=C(/N)c1ccc(Br)cc1 | 8.99 |
| Cc1ccc(/C=C/c2nnc(-c3ccc(C)cc3)o2)cc1 | 6.49 |
| O=C(c1[nH]ncc1-c1ccc(Cl)cc1)C1CO1 (stereo not drawn) | -25.8 |

| Structure (SMILES) | inhibition [%] |
| --- | --- |
| O=C1c2ccccc2C(=O)N1CCCc1nc2ccccc2c(=O)n1Cc1ccco1 | -27.4 |
| CCn1c(=O)c2c(O)cc(=O)oc2c2ccccc21 | -11 |
| COc1ccc(S(=O)(=O)n2ccc(-c3ccc(OCCN(C)c4ccccn4)cc3)n2)cc1 | -26.2 |
| COC(=O)c1ccc(NC(=S)NCCc2cccc(C)c2)cc1 | -15.9 |
| CCOC(=O)C1=C(c2ccccc2)NC(SC)=C(C#N)C1c1ccco1 (stereo not drawn) | -18.8 |
| CC1OC(Nc2cccc3ccccc23)C(O)C(O)C1O (stereo not drawn) | -28.1 |
| Cc1nc2ccccc2n1CC(=O)N/N=C\C=C\c1ccccc1 | -17.8 |
| COc1ccc(-c2csc(NCc3ccco3)n2)cc1 | 16.3 |
| c1ccc(CN2CCN(c3nc(NCc4ccco4)c4ccccc4n3)CC2)cc1 | 10.5 |
| COc1ccc(Nc2nc(NCc3ccco3)nc(N/N=C/c3ccccc3Cl)n2)cc1 | 10.1 |
| Cc1cccc(C(=O)NC(NCc2ccco2)C(Cl)(Cl)Cl)c1 (stereo not drawn) | -36 |
| Cc1ccc(-c2nc(NCc3cccnc3)c3ccccc3n2)cc1 | 8.39 |
| Oc1ccccc1Nc1nc(NCc2ccco2)c2ccccc2n1 | 33.4 |
| Cc1ccc2[nH]c3c(NCc4ccco4)ncnc3c2c1 | -14.2 |
| c1ccc(CNc2ncnc3ccccc23)cc1 | 37.4 |
| C#CC(C)(CC)NC(=O)c1cc(OC)c(OC)c(OC)c1 (stereo not drawn) | -28.1 |
| COC(=O)c1ccc(C)c(NC(=O)CN(c2cc(OC)ccc2OC)S(C)(=O)=O)c1 | -12.7 |
| CN(CC(=O)Nc1ccc(C#N)cc1)Cc1ccc(Cl)cc1 | -2.33 |
| Cc1cccc(C)c1Nc1nnc(SCC(=O)Nc2sccc2C#N)s1 | 1.76 |
| COc1ccc(S(=O)(=O)n2nc(OC(=O)c3cccs3)cc2N)cc1 | 2.91 |
| CCC(CC)c1nnc(NC(=O)Oc2ccccc2)s1 | -6.28 |
| CCOc1cccc(CNc2ccc(O)cc2)c1OCc1ccc(Cl)cc1Cl | -17.2 |
